# The sample as a whole holds a higher share of hits than the screen did.
# FECH block: blocks human mitochondrial ferrochelatase activity; P22830; purified FECH, Ni-mesoporphyrin absorbance 550 nm; calls only at 10 µM (by protocol); 20,000 compounds, 3.3% hits;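 active = enzyme reaction rate more than 3 SD below the solvent-only control wells on the same plate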;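 note: lower slope than DMSO wells means FECH inhibition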
# Target sequence (P22830 whole entry, looked up): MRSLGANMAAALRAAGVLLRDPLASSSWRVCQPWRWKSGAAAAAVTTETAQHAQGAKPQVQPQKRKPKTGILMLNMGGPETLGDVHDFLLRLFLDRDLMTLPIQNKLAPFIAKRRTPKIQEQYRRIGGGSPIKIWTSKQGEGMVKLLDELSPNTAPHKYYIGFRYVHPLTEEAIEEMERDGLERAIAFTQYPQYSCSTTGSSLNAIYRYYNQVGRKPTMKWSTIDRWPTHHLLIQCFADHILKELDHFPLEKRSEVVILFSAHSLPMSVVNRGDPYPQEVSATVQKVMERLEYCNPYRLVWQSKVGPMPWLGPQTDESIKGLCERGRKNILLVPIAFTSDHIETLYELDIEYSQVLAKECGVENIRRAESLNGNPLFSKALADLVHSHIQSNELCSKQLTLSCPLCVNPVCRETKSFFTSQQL
# Calls only; i = inactive; + = active, no number.
SMILES,FECH block
CN(Cc1nc2ccc(F)cc2[nH]1)C(=O)C1CC(=O)Nc2ccc(F)cc21 (centres undefined),i
CCN(CC)S(=O)(=O)c1ccc2c(c1)nc(CN1CCN(S(=O)(=O)N(C)C)CC1)n2C,i
Cc1nn(C)c(C)c1-c1ccnc(NC2CCN(Cc3cccnc3)CC2)n1,i
CCNC(=O)COc1nc(CC)nc2onc(-c3ccc(F)cc3)c12,+
CCc1c(C)nc2ncnn2c1Sc1ccccc1NC(=O)Nc1ccc(C)cc1,i
CCC(CO)Nc1nc(SC)nc(-c2ccc(C)cc2)c1C#N (centres undefined),i
Cc1cccc(Cn2c(CNS(=O)(=O)c3ccccc3)nc3cccnc32)c1,+
CN1C(=O)C(CCC(=O)N2CCCOCC2)(Cc2ccccc2)c2ccccc21 (centres undefined),i
Cn1c(=O)c(C(=O)Nc2ccccn2)nc2ccccc21,+
COc1ccc(C(=O)Nc2nc3n(n2)C(c2ccccc2)C=C(c2ccccc2)N3)cc1OC (centres undefined),+
COc1ccc(NC(=O)CN2CCCN(Cc3ccc(C)cc3)S2(=O)=O)c(OC)c1,i
Cc1ccc2nc(CN(C)Cc3cnc(N4CCOCC4)nc3)[nH]c2c1,i
O=C(NCc1ccccc1)c1nc[nH]c1C(=O)NCc1cccnc1,i
Cc1ccn2c(=O)cc(COc3cccc(NC(=O)COc4ccccc4)c3)nc2c1,i
COc1ccccc1-n1cc(C(=O)NCCS(C)(=O)=O)cn1,i
COc1ccc(Nc2nc(N3CCCCC3)nc3c2cnn3-c2ccccc2)cc1,i
Cc1ccc(Cn2c(CNS(=O)(=O)c3ccc(F)cc3)nc3cccnc32)cc1,i
CCOc1ccc(NC(=O)CSc2nnc(-c3ccccc3NC(=O)CC)c(=O)[nH]2)cc1,i
COc1ccc(OCC(=O)Nc2cccc(OCc3cc(=O)n4ccc(C)cc4n3)c2)cc1,i
Cc1ccccc1-c1nc2nc(CNc3ccc(F)cc3)cc(=O)n2[nH]1,+
Cc1cccc(OC2CN(C(=O)c3ccc(Cn4ccnc4)o3)C2)c1,i
Cc1cc(C(=O)NCC2CCN(c3cnn(C)c(=O)c3)C2)ccc1O (centres undefined),i
CCc1ccccc1OC1CN(C(=O)c2nnc(CN(C)C)o2)C1,i
CCN(CCCNC(=O)C1CCCN1c1nnc(N2CCCC2=O)s1)Cc1ccccc1 (centres undefined),i
CCc1cc(C(=O)NCc2cc(C)cc3c(C)c(CC)[nH]c23)n(C)n1,+
SMILES,FECH block
CN(C)c1nc2ncnc(SCC(=O)Nc3ccc(F)cc3F)c2s1,i
Cc1ccc(C2=CC(c3ccc(Cl)cc3)n3nc(NC(=O)c4ccccc4)nc3N2)cc1 (centres undefined),+
Cc1nn(C)c(C)c1CCC(=O)NCc1cnc2ccccn12,i
O=C(N[C@@H]1CNC[C@H]1O)c1cc(COc2cccc(C(F)(F)F)c2)[nH]n1,i
O=C(C(=O)N1CCC2(CC1)NCCNC2=O)c1ccccc1,i
CN(Cc1cc(C(C)(C)C)n[nH]1)C(=O)c1c[nH]c2c(F)cccc2c1=O,i
CCOc1ccc(NC(=O)CN2CCN(Cc3cccc(C)c3)S2(=O)=O)cc1,i
CCCc1c(C)nc2ncnn2c1Sc1ccc(NC(=O)c2cccc(OC)c2)cc1,i
Cc1cc(NC(=O)c2ccc(OC(C)C)cc2)n(-c2ncnc3c2cnn3-c2ccc(F)cc2)n1,i
CCCc1c(C)nc2ncnn2c1Sc1ccc(NC(=O)Cc2ccc(OC)cc2)cc1,i
O=C(CN1c2ccc(Br)cc2-c2ccccc2S1(=O)=O)NCC1CCCO1 (centres undefined),+
O=C(CN1c2ccc(F)cc2-c2ccccc2S1(=O)=O)Nc1ccccc1C(=O)N1CCCCC1,i
Cc1cccnc1C(C)Nc1nc(CCN)nc2sc(C)c(C)c12 (centres undefined),i
CCc1nc2nc(C)c(NC(=O)Nc3cccc(F)c3)c(=O)n2[nH]1,i
Cc1ccccc1Nc1nc(N2CCN(c3ccc(F)cc3)CC2)nc2c1cnn2-c1ccccc1,i
CCNc1ccnc(N2CCC(N3CCC(O)CC3)CC2)n1,i
NS(=O)(=O)c1ccc(NC(=O)c2cc(-c3ccc(Cl)cc3)on2)cc1,+
Cn1cnc(S(=O)(=O)Nc2ccc(S(N)(=O)=O)cc2)c1,i
Cc1ccc(N2C(=O)CCS2(=O)=O)cc1S(=O)(=O)N1CCC(C(N)=O)CC1,i
COc1cccc(Cn2c(CNC(=O)c3ccc(OC)cc3OC)nc3cccnc32)c1,+
Cc1ccc(OCc2cc(=O)n3oc(C)cc3n2)c(NC(=O)c2ccccc2C)c1,i
CCCc1cc(Sc2ccccc2NC(=O)Nc2ccc(F)c(Cl)c2)n2ncnc2n1,i
Cc1cc(F)ccc1NS(=O)(=O)c1ccc2c(c1)CCN2C(=O)CCC(=O)N1CCCCCC1,i
COc1cccc(CNC(=O)CSc2cc(Oc3cc(C)cc(C)c3)ncn2)c1OC,+
COc1ccccc1CNC(=O)CN(C)Cc1ncc(C)[nH]1,i
SMILES,FECH block
COc1ccc(NC(=O)CN2CCCN(Cc3ccccc3Cl)S2(=O)=O)cc1Cl,+
CCc1nc2nc(C)c(NC(=O)Nc3ccc(C)c(Cl)c3)c(=O)n2[nH]1,i
O=C(NCc1ccccc1-n1ccnc1)c1c[nH]c(=O)cn1,i
Cc1ccc(N2C(=O)N(Cc3cc(F)cc(F)c3)c3ccccc3S2(=O)=O)c(C)c1,+
CC(C)NC(=O)c1nc[nH]c1C(=O)NCC1CC1,i
O=c1c(Nc2ccc(F)cc2Cl)c(-c2ccc3c(c2)CCCC3)c1=O,+
COc1cc(OC)c(NC(=O)CN2CCCN(Cc3cc(C)ccc3C)S2(=O)=O)cc1Cl,+
O=[N+]([O-])c1cccc(S(=O)(=O)NCc2nc3cccnc3n2Cc2ccc(F)cc2)c1,i
CCOc1ccc(C(=O)NCc2nc3cccnc3n2Cc2ccc(C)cc2)cc1,i
Cc1cc(N2CCCCC2)nc(N2CCN(S(=O)(=O)c3ccc(Oc4ccccc4)cc3)CC2)n1,i
Cc1cccc(NCc2cc(=O)n3[nH]c(NCc4ccc(F)cc4)nc3n2)c1C,i
Cc1nc(CC(=O)N2CCC(=O)N(CC3CC3)C(C(C)C)C2)cs1 (centres undefined),i
O=C1CN(Cc2ccc(F)cc2)S(=O)(=O)c2ccccc2N1Cc1ccccc1,i
O=C(CCCN1C(=O)c2cccnc2Sc2ccccc21)Nc1cc(-c2cccc(Cl)c2)no1,i
Cc1ccc(O)c(CN(Cc2ccco2)C(C)C(C)C)n1 (centres undefined),i
CCc1nc(OCC(=O)NC2CCS(=O)(=O)C2)c2c(-c3ccc(F)cc3)noc2n1 (centres undefined),i
Cc1ccc(NC(=O)CNc2nccc(-c3ccc(C)nc3C)n2)c(F)c1,i
COCC(C)NC(=O)CN1c2ccc(F)cc2-c2ccccc2S1(=O)=O (centres undefined),i
O=C1CN(Cc2ccc(F)cc2Cl)S(=O)(=O)c2ccccc2N1Cc1ccccc1F,i
Cc1cc(NC(=O)c2ccccc2C)n(-c2ncnc3c2cnn3-c2cccc(C)c2C)n1,i
COc1ccc(CNc2nc3nc(CNc4cccc(Cl)c4)cc(=O)n3[nH]2)cc1,i
Cc1cccc(OCC(=O)Nc2ccc(C)c(OCc3cc(=O)n4cccc(C)c4n3)c2)c1,+
Cc1cc(N(C)C)nc(Nc2ccc(NC(=O)c3ccccc3C)cc2)n1,i
Cc1cc(NS(=O)(=O)c2cc(N3C(=O)CCS3(=O)=O)ccc2C)ccn1,i
O=C(NCC1CC1)c1nc[nH]c1C(=O)NCc1ccccc1,i
CN1C(=O)C2(CCN(C(=O)COCC3CCCCO3)CC2)c2ccccc21 (centres undefined),+
CCN(CCNC(=O)C1CCCN(c2ncnc3c2nc2n3CCCCC2)C1)Cc1ccccc1 (centres undefined),i
CCc1cc(Sc2ccc(NC(C)=O)cc2)n2ncnc2n1,i
Clc1ccc(Nc2nc(N3CCN(c4ccccc4)CC3)nc3c2cnn3-c2ccccc2)cc1,i
CN(CCCNC(=O)C1CCCN1c1nnc(N2CCCC2=O)s1)C1CCCCC1 (centres undefined),i

# From PubChem BioAssay
